TEAD-YAP block: TEAD-YAP interaction inhibition; HEK-TIYL cells, TEAD-Gal4/YAP UAS-luciferase luminescence; inhibition, % at 9.12 µM; 640,000 compounds, 1.4% hits; AID 1259422; in the data active means inhibition above about 32%;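 further: 0% = median of test compound wells and 100% = reference inhibitor wells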
GPR151 activ: human GPR151 activation; PathHunter beta-arrestin GPR151 cells, luminescence; activation, % at 11.2 µM; 650,000 compounds, 1% hits; AID 1508602; in the data active means activation above about 4.9%;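 further: 0% = median of compound wells and 100% = cells with positive control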
MITF primary: blocks human microphthalmia-associated transcription factor. AlphaScreen MITF homodimerization, bead proximity signal. O75030. AID 1259374. 650,000 compounds, 0.91% hits. inhibition, % at 2.6 µM; in the data active means inhibition above about 50%;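 further: 0% = vehicle wells with protein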
FBW7 act: human FBW7 E3 ligase activation, primary screen. AlphaScreen FBW7–phospho-cyclin E peptide binding, activator screen. 650,000 compounds, 0.13% hits. normalized activity (activation), % at 26.1 µM. Q969H0; in the data active means normalized activity above about 1.9%;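 further: purified mutant Fbw7 with reduced substrate affinity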
Target sequence (Q969H0 whole entry, looked up): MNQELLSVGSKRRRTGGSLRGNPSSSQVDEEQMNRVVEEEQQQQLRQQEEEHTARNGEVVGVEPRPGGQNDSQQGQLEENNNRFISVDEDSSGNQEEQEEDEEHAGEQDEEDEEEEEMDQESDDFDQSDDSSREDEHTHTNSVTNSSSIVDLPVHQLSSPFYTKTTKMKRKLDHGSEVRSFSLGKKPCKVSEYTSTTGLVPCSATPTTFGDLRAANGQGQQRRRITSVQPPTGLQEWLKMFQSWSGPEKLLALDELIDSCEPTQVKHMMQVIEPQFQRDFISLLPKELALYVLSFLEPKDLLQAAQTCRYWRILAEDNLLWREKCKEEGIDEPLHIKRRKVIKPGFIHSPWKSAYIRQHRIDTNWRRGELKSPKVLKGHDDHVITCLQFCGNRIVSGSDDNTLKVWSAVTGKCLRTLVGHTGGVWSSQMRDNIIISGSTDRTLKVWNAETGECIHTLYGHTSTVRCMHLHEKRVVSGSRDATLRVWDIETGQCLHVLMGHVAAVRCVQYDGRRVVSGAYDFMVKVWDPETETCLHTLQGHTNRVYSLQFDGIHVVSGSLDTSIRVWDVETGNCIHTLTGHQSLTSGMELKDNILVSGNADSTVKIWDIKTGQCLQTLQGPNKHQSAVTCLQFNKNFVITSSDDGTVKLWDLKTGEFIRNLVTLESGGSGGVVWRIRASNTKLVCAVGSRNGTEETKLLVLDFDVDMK
GPR151 conf act: confirmation of human GPR151 activators. shares compounds with GPR151 activ. GPR151 PathHunter beta-arrestin cells, luminescence, 90 min; % of EA-reagent control over plate median. activation, % at 11.2 µM. 6,700 tested, under 10 active. AID 1508609;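 active means mean percent activation across replicates above the confirmation screen cutoff of 4.91%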
GPR119 counter: GPR119 activation, counter-screen for GPR151 activators; shares compounds with GPR151 activ; GPR119 PathHunter beta-arrestin cells, luminescence, 90 min; 0 = compound-well median, 100 = enzyme-acceptor control; activation, % at 11.2 µM; 6,700 compounds, 0.3% hits; AID 1508611;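 active means mean percent activation in the counterscreen above 29.09%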;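 further: counterscreen on off-target GPR119 to flag nonselective hits from the GPR151 activator screen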
Starred values were filed as active, the others as inactive; x = no result shown. Only some compounds are listed: those with a hit (about 3.4% of all), similar ones and a draw of the others.

SMILES	TEAD-YAP block	GPR151 activ	MITF primary	FBW7 act	GPR151 conf act	GPR119 counter
CC(=O)Nc1cc(C(=O)O)cc(N)c1Cl	0.5	5.5*	15.9	0.5	-0.6	-1.9
O=C(Nc1nnc(-c2cccc([N+](=O)[O-])c2)s1)c1cccs1	4.9	8.6*	-2.6	-0.1	0.5	-3.0
O=C(CC(NCCc1c[nH]c2ccccc12)C(=O)O)c1ccc(F)cc1 (centres undefined)	10.3	1.1	-9.7	-0.1	x	x
Cc1ccccc1-n1c(=S)sc2c(=O)n(-c3ccccc3)c(SCC(=O)c3ccccc3)nc21	-10.4	0.8	14.8	0.3	x	x
CC1CCN(C(=O)c2cn(-c3ccc(F)cc3F)c(=O)c3ccccc23)CC1	-6.2	1.3	-1.9	-0.1	x	x
COc1ccc(C(=O)NN2C(=O)c3ccccc3C2=O)cc1I	9.4	5.1*	7.4	0.1	-0.2	7.9
Cc1ccc2ncc(C(=O)Nc3cc(C)on3)c(=O)n2c1	-20.2	8.2*	8.5	-0.3	-0.3	-3.0
NC(=O)C1CCN(c2nc(Nc3ccc(Cl)cc3)nc(Nc3ccc(Cl)cc3)n2)CC1	17.5	-0.4	3.2	0.1	x	x
COc1ccc(-n2cc(-c3ccc(C)cc3)nc2SCC(=O)Nc2ccc(F)cc2)cc1	1.5	1.2	9.8	-0.2	x	x
O=C1CCCC2=C1C(c1cccc(Br)c1)Nc1ccccc1N2 (centres undefined)	-2.0	-0.4	13.8	0.4	x	x
CC(Oc1ccc(Br)cc1)C(=O)Nc1ccc(C(N)=O)cc1 (centres undefined)	8.3	5.7*	-7.4	-0.3	-0.2	-2.0
Oc1ccccc1-c1cn2cc(Cl)ccc2n1	-41.1	-1.9	9.4	-0.5	x	x
COC(=O)C1CC(=O)N(c2ccc(OCc3ccc(Cl)cc3)cc2)C1 (centres undefined)	-7.0	4.2	12.5	-0.1	x	x
Cc1ccccc1-c1coc2cc(O)ccc2c1=O	-10.2	1.6	-17.6	-0.2	x	x
CC(=O)N1CCC2(CC1)N=C(C)C(c1ccccc1)=N2	-3.3	7.1*	4.2	0.1	0.3	11.4
Cc1cc2nc3c(=O)n(C4CCCCCC4)c(=O)[nH]c3nc2cc1N	-20.4	5.1*	5.4	0.6	2.4	8.1
CC(C)N(C(=O)Cc1csc(NC(=O)Nc2ccc(Cl)cc2)n1)C(C)C	4.8	11.2*	-6.6	0.0	0.4	-10.0
COc1ccc(-c2noc(Nc3ccc(C(C)C)cc3)n2)cc1	-10.6	-0.5	14.7	0.8	x	x
COC(=O)c1ccc(CSc2nc(C)cc(=O)[nH]2)cc1	4.2	-0.5	-8.8	-0.1	x	x
COc1ccc(NC(=O)CCS(=O)(=O)c2ccc3c(c2)SCC(=O)N3)cc1Cl	-1.2	5.2*	2.6	-0.1	0.6	5.8
COc1ccc(N=C/C(C(=O)C(F)(F)F)=C(\O)c2cccs2)cc1	-1.3	0.6	-2.0	-0.6	x	x
CCC(=O)Nc1cccc2ncccc12	14.0	1.7	-1.7	0.2	x	x
Cc1ccccc1C(=O)N/N=C/c1ccc(OCC(=O)N2CCCCC2)cc1	4.2	6.7*	12.5	0.4	1.1	7.8
O=C1Nc2ccccc2Oc2cc([N+](=O)[O-])cc(Oc3ccc(Br)cc3)c21	4.0	11.2*	5.3	-0.1	0.9	0.6
COc1cccc(CCC(=O)N2CCCC(N3CCC(CO)CC3)C2)c1 (centres undefined)	9.7	8.1*	12.5	0.0	-0.4	-9.6
c1cc(Nc2ccc3c(c2)OCO3)nc(Nc2ccc(N3CCOCC3)cc2)n1	70.9*	5.1*	1.7	-0.2	1.4	26.7
CCCOC(=O)c1nc2ncc(Br)cn2n1	0.5	-0.5	11.7	0.4	x	x
CCN(CC)c1nc(C)c([N+](=O)[O-])c(C)c1C#N	7.6	0.9	4.9	0.1	x	x
Cc1cc(C)c(OCCOCCNC(C)C)c(C)c1	-2.6	1.8	40.7	-0.1	x	x

Screening data from PubChem BioAssay.
